Test: S. cerevisiae RM11-1a growth modifiers, primary screen, strain RM11-1a, OD600, basal, 24 h (AID 1177);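 also: cultures grown under basal conditions with no added stressor; test concentration not given here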
Conditions: OD600, 24 h, higher = more signal, called active from +8 up or from −8 down

z-score, inactive:
CC1CC/C=C\[C@H]2OC34C=CCN(c5ccc6ccccc6c5)C(=O)[C@H]3N(CCCCCO)C(=O)[C@@H]4C2C(=O)O1 (stereo not given in full) -0.122
CN1C(=O)C2C=CC(C(O)C(C)(C)C)N(Nc3ccccc3)C2C1=O (stereo not given) 0.0609
Cc1ccc(S[C@]2(C(=O)NCCCN(C)C)CC(=O)N(Cc3ccccc3)[C@@H]2c2ccc(CO)cc2)cc1 -0.358
O=C1O[C@H](c2ccccc2)[C@H](c2ccccc2)N2[C@H]1[C@@H](C(=O)NC[C@H](O)c1ccccc1)[C@]1(C(=O)Nc3ccc(C#CC4=CCCCC4)cc31)[C@H]2c1ccc(O)cc1 1.62
O=C(CS)NCCCCCNC(=O)[C@H]1C[C@H]2C(=O)N[C@@H](Cc3ccccc3)C(=O)N2[C@H]1c1cccc(OCCO)c1 -0.572
CCCC[C@H]1OB(O)C[C@H]2C1=C(COc1ccccc1)C[C@H]1C(=O)N(Cc3ccccc3)C(=O)[C@H]12 -0.0955
O=c1cccc(-c2cccc3ccccc23)o1 -1.95
CCCCCN1CC=CC23O[C@@H]4C=CCCOC(=O)C4[C@H]2C(=O)N(CCCO)[C@@H]3C1=O (stereo not given in full) -0.126
CS(=O)(=O)CCOC(=O)C1=CC(c2ccc(CO)cc2)=CC(c2cccs2)N(Cc2cccc(OC(F)(F)F)c2)C=C1C(=O)OCCS(C)(=O)=O (stereo not given) 0.267
C#C[C@H](O[Si](C#CCCCCCC)(C(C)C)C(C)C)c1ccccc1 -0.0669
COc1ccc([Si](C)(C)[C@@H]2[C@@H](CCO)O[C@]3(C(=O)N(Cc4ccccc4)c4ccc(N(C=O)c5ccccc5)cc43)[C@H]2C)cc1 5.4
C=C(COC)C(=O)CC[C@H](OC(=O)c1cccnc1)c1ccccc1OCCO -0.511
C=CCC(OC(C)=O)[C@@H]1[C@@H](N(Cc2cc3ccccc3o2)C(=O)c2ccc(C)cc2)c2cc(OCCCO)ccc2N1C(=O)c1ccc(-c2ccccc2)cc1 (stereo not given in full) -3.8
NC(=O)[C@]1(Cc2ccccc2)N=C(c2ccc(OCCCO)cc2)O[C@@H]1c1ccccc1 0.569
[N-]=[N+]=NCc1ccccc1C[C@]1(C(=O)NCCN2CCOCC2)N=C(c2ccc(OCCCO)cc2)O[C@H]1c1ccccc1CN=[N+]=[N-] -1.95
CCOC(=O)C1=CC[C@@H](c2cccc(Cl)c2)N(S(=O)(=O)c2ccc(C)cc2)[C@H]1c1ccc(C#N)cc1 0.834
O=c1cccc(-c2ccccc2)o1 0.434
CC(=O)NCCCC[C@@H]1NC(=O)[C@@H]2C[C@H](C(=O)NCc3ccc(F)cc3)[C@H](c3ccc(O)cc3)N2C1=O -0.985
O=C1OCCC=C[C@H]2OC34C=CCN(c5ccc6ccccc6c5)C(=O)[C@H]3N(CCCCCCO)C(=O)[C@@H]4C12 (stereo not given in full) 0.522
O=C1OCCC/C=C\[C@H]2OC34C=CCN(Cn5nnc6ccccc65)C(=O)[C@H]3N(CCCO)C(=O)[C@@H]4C12 (stereo not given in full) -0.44
CC(C)OC(=O)C1=CCC(c2cccc(Cl)c2)O1 (stereo not given) -2.25
O=C1[C@H]2C=C(Br)[C@H](C[C@@H]2OCCOCCO)[C@@]12CO2 1.4
O=c1cccc(-c2ccc3ccccc3c2)o1 -2.6
CCCCCCCCCCC(O)C1C=CC2C(=O)N(c3ccccc3)C(=O)C2N1Nc1ccc([N+](=O)[O-])cc1 (stereo not given) 0.0401
CN1C(=O)C2C=CC(C(O)c3ccccc3)N(NC(=O)OC(C)(C)C)C2C1=O (stereo not given) 1.18
CN(C)CCCC[C@@H]1NC(=O)[C@@H]2C[C@H](C(=O)NCCCCCCN)[C@H](c3ccc(O)cc3)N2C1=O 0.793
CCOC(=O)C[C@H]1[C@H](OC(=O)c2cc3ccccc3oc2=O)[C@@H](NC(=O)c2ccc3ccccc3c2)c2cc(OCCCO)ccc2N1C(=O)c1ccccc1 -0.283
COc1ccc([Si](C)(C)[C@@H]2[C@@H](CCO)O[C@]3(C(=O)N(Cc4ccc(N5C(=O)c6cccc7cccc5c67)cc4)c4ccccc43)[C@H]2C)cc1 3.87
O=C(NCC(O)CO)[C@@]1(Cc2ccccc2)COC(c2ccc(OCCCO)cc2)=N1 (stereo not given in full) 0.0962
CC(C)(C)OC(=O)CC[C@]1(C(=O)NCC(O)CO)N=C(c2ccc(OCCCO)cc2)O[C@H]1c1ccccc1CN=[N+]=[N-] (stereo not given in full) -0.591
C=C(/C(=C/C[C@@H](OC(C)=O)c1ccc(CO)o1)c1cnc2ccccc2c1)C(C)C 0.27
O=C1O[C@H](c2ccccc2)[C@H](c2ccccc2)N2[C@H]1[C@@H](C(=O)NC[C@H](O)c1ccccc1)[C@]1(C(=O)Nc3ccc(C#CC4(O)CCCCCC4)cc31)[C@H]2c1ccccc1OCCO 3.43
O=C1C[C@@](C(=O)O)(c2ccc([N+](=O)[O-])cc2)[C@@H](c2ccc(CO)cc2I)N1C1CCCCC1 -1.01
COc1ccc(CCNC(=O)[C@@]2(C)c3ccccc3C(=O)N(Cc3ccccc3)[C@H]2c2ccc(CO)cc2)cc1 -0.803
CC1CC/C=C\[C@H]2OC34C=CCN(Cn5nnc6ccccc65)C(=O)[C@H]3N(CCCO)C(=O)[C@@H]4C2C(=O)O1 (stereo not given in full) 0.801

Reference: PubChem BioAssay
